Assay [1] addresses rat Monoamine Oxidase, MAO-B, Peripheral (MAOBP), Maob (gene 25750) (UniProt P19643). In words: NVS_ENZ_rMAOBP: NovaScreen (NVS) Enzymatic Assay for rat Monoamine Oxidase, MAO-B, Peripheral (MAOBP) (AID 2283242).
Assay [2] has as its target rat Acetylcholinesterase (AChE), Ache (gene 83817) (UniProt P37136). In words: NVS_ENZ_rAChE: NovaScreen (NVS) Enzymatic Assay for rat Acetylcholinesterase (AChE) (AID 2283233). An outline of the steps: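 Compounds first screened at 25 uM in duplicate, then those passing threshold tested in concentration series up to 50 uM, against AChE from rat brain membranes. Enzyme activity read by absorbance at 0.33 h; inhibition scored versus DMSO.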

Assay [3] deals with human Raf-1 Proto-Oncogene, serine/threonine Kinase (RAF1), RAF1 (gene 5894) (UniProt P04049). Put plainly: NVS_ENZ_hRAF1: NovaScreen (NVS) Enzymatic Assay for human Raf-1 Proto-Oncogene, serine/threonine Kinase (RAF1) (AID 2283216). The gist of the method:
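Single-point screening at 25 uM (duplicate), followed by singleton concentration-response to 50 uM maximum for chemicals exceeding threshold. Enzyme activity from fluorescent substrate-product mobility-shift separation after 1 h, relative to DMSO.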

Assay [4] concerns the target human Protein Tyrosine Phosphatase Receptor Type C (PTPRC), PTPRC (gene 5788) (UniProt P08575). Put plainly: NVS_ENZ_hPTPRC: NovaScreen (NVS) Enzymatic Assay for human Protein Tyrosine Phosphatase Receptor Type C (PTPRC) (AID 2283212). An outline of the steps: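 Absorbance-based phosphatase activity of human PTPRC protein extracted from yeast was measured 1 h post-dosing. Compounds first tested at 25 uM in duplicate, then those passing threshold in singleton concentration series to 50 uM.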

The target of assay [5] is rat Monoamine Oxidase, MAO-B, Central (MAOBC), Maob (gene 25750) (UniProt P19643). Put plainly: NVS_ENZ_rMAOBC: NovaScreen (NVS) Enzymatic Assay for rat Monoamine Oxidase, MAO-B, Central (MAOBC) (AID 2283238). The gist of the method: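 Actives from a duplicate 25 uM screen went on to singleton concentration-response with a 50 uM maximum. Enzyme source was rat brain tissue MAO-B, assayed cell-free. Radiolabelled product was counted by scintillation 1.17 h post-dose, with signal loss relative to DMSO.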

Assay [6] concerns rat Monoamine Oxidase, MAO-A, Central (MAOAC), gene 29253. Put plainly: NVS_ENZ_rMAOAC: NovaScreen (NVS) Enzymatic Assay for rat Monoamine Oxidase, MAO-A, Central (MAOAC) (AID 2283243).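 Note: potency refers to inhibition seen as signal drop below DMSO baseline.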 An outline of the steps:
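Scintillation read-out of MAO-A activity in rat brain lysate, 1.5 h post-dosing. Primary single-concentration screen: 25 uM, duplicate; actives re-tested in concentration series. DMSO = negative control/baseline.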

The target in assay [7] is human Neonicotinoid receptor (NNR), CHRNA2 (gene 1135) (UniProt Q15822). In words: NVS_LGIC_hNNR_NBungSens: NovaScreen (NVS) Ligand-Gated Ion Channel Assay for human Neonicotinoid receptor (NNR) (AID 2283313). The gist of the method:
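Compounds first screened in duplicate at 25 uM, then actives re-tested in single-replicate dose series up to 50 uM. Binding measured as displacement of specific radioligand from neuroblastoma membrane receptors after 2 h, scintillation read on filters.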

Assay [8] deals with bovine Gamma-Aminobutyric Acid Type A Receptor BDZ, alpha 1 site (GABARa1), GABRA1 (gene 780973) (UniProt P08219). Put plainly: NVS_LGIC_bGABARa1: NovaScreen (NVS) Ligand-Gated Ion Channel Assay for bovine Gamma-Aminobutyric Acid Type A Receptor BDZ, alpha 1 site (GABARa1) (AID 2283321). An outline of the steps:
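Bovine cortex membrane preparation, benzodiazepine site on GABA-A alpha1; specific radioligand displacement read after 0.75 h by filtration and scintillation. Screen at 25 uM, then singleton titrations up to 50 uM; DMSO baseline.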

Assay [9] concerns the target rat Gamma-Aminobutyric Acid Type A Receptor BDZ, alpha 6 site (GABARa6), Gabra6 (gene 29708) (UniProt P30191). Put plainly: NVS_LGIC_rGABARa6: NovaScreen (NVS) Ligand-Gated Ion Channel Assay for rat Gamma-Aminobutyric Acid Type A Receptor BDZ, alpha 6 site (GABARa6) (AID 2283339). An outline of the steps:
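Actives from a 25 uM duplicate screen were retested in concentration series (max 50 uM). Specific radioligand displacement from rat cerebellar membranes was counted by filter-based scintillation at 1 h; DMSO served as baseline.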

For assay [10], the target named is human Tyrosine Protein Kinase Receptor Tie-2 (Tie2), TEK (gene 7010) (UniProt Q02763). In words: NVS_ENZ_hTie2: NovaScreen (NVS) Enzymatic Assay for human Tyrosine Protein Kinase Receptor Tie-2 (Tie2) (AID 2283225). An outline of the steps: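 Substrate and product were separated by mobility shift and detected by fluorescence after a 1-hour reaction with recombinant Tie2. Chemicals passing a 25 uM single-point screen were titrated to a maximum of 50 uM. Results were normalized to DMSO baseline.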

Assay [11] has as its target Voltage-dependent N-type calcium channel subunit alpha-1B (Rattus norvegicus) (UniProt Q02294). Put plainly: NVS_IC_rCaChN: NovaScreen (NVS) Ion Channel Assay for rat Calcium Channel, Type N (CaChN) (AID 2283317).

Results filed as inconclusive are left out. Active and inactive are the calls of the source. Rule for the calls: active = hit-call score of the fitted dose curve at least 0.9, where 1 is the maximum; inconclusive = response in the unintended direction; inactive = score below 0.9.

What is called AC50 is the concentration giving half of the maximal activity seen.

human Protein Tyrosine Phosphatase Receptor Type C (PTPRC), PTPRC (gene 5788), sequence (P08575 whole entry, looked up): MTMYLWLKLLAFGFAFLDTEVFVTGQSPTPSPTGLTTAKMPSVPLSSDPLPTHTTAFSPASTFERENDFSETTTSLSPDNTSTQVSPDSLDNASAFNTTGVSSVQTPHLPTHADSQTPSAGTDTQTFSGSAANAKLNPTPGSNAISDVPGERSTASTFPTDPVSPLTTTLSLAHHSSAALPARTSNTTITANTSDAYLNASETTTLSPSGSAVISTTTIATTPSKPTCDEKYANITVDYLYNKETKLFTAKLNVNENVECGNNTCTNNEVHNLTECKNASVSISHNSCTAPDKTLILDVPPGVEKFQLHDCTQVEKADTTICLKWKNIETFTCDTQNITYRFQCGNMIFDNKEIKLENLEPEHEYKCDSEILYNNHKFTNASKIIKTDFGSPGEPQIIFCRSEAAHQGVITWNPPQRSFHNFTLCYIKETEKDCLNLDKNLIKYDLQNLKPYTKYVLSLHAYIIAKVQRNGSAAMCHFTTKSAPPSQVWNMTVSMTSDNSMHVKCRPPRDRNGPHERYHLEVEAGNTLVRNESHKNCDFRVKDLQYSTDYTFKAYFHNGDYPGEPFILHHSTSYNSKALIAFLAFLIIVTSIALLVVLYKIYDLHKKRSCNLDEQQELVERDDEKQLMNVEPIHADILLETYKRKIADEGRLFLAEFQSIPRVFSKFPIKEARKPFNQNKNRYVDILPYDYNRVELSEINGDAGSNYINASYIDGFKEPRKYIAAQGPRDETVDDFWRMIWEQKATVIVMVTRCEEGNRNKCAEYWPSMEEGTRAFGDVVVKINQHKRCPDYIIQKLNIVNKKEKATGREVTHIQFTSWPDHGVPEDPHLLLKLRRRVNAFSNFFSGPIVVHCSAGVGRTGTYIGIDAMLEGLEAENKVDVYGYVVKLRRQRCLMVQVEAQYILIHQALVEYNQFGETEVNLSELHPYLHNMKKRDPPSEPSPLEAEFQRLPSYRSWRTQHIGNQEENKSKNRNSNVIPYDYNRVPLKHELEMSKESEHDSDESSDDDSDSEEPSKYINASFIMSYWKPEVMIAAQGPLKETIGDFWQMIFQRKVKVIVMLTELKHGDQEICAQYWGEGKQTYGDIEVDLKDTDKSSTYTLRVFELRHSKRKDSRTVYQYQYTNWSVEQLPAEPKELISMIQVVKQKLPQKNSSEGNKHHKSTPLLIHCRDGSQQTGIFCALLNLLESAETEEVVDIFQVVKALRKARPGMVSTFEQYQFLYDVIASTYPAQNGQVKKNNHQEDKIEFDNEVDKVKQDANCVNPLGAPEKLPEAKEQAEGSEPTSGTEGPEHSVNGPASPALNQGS
rat Monoamine Oxidase, MAO-B, Central (MAOBC), Maob (gene 25750), sequence (P19643 whole entry, looked up): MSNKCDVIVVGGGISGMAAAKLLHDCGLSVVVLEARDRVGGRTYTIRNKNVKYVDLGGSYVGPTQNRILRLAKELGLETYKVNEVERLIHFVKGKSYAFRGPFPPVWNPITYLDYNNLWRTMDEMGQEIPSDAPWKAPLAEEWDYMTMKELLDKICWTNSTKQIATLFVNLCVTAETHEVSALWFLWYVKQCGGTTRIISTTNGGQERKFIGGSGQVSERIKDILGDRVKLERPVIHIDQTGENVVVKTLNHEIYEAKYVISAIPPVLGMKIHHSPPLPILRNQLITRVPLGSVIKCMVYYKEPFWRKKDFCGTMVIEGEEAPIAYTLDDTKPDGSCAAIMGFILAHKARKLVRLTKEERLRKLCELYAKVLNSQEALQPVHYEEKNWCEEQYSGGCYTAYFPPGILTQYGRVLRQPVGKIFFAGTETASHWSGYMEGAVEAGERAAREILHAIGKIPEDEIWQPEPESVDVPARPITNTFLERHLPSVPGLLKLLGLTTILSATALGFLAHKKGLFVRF
rat Acetylcholinesterase (AChE), Ache (gene 83817), sequence (P37136 whole entry, looked up): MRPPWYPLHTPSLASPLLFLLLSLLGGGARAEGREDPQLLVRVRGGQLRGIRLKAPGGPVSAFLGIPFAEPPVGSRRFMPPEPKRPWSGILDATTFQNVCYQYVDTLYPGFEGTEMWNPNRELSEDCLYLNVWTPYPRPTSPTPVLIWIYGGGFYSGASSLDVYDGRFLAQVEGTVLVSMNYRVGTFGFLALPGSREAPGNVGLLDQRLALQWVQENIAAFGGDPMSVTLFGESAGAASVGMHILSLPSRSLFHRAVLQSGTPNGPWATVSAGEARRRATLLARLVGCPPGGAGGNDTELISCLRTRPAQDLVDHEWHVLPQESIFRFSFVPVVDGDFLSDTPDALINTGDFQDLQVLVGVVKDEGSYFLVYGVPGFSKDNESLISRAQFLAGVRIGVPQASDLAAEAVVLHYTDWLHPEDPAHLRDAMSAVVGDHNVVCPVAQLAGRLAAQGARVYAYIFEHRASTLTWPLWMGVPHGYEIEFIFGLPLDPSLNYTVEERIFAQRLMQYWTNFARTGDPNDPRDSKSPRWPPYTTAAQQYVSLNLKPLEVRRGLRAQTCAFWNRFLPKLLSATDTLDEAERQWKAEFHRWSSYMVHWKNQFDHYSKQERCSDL
human Raf-1 Proto-Oncogene, serine/threonine Kinase (RAF1), RAF1 (gene 5894), sequence (P04049 whole entry, looked up): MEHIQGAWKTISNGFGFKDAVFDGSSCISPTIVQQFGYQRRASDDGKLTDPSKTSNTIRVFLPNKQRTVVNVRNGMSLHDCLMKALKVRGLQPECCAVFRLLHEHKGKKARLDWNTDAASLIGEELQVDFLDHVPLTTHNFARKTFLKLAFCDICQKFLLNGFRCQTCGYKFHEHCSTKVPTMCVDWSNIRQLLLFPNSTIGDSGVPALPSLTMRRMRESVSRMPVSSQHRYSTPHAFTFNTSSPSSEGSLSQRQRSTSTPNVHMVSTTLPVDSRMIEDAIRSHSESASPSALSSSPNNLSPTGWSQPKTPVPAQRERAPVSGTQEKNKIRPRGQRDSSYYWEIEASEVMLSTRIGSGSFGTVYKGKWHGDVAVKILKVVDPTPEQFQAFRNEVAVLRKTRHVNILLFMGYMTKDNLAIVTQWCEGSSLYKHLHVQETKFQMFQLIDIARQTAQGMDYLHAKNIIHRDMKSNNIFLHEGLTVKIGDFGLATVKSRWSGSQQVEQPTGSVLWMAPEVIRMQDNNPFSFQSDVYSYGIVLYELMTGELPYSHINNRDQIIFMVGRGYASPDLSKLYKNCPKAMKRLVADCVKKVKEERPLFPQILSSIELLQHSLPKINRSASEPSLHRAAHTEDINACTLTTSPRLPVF
human Tyrosine Protein Kinase Receptor Tie-2 (Tie2), TEK (gene 7010), sequence (Q02763 whole entry, looked up): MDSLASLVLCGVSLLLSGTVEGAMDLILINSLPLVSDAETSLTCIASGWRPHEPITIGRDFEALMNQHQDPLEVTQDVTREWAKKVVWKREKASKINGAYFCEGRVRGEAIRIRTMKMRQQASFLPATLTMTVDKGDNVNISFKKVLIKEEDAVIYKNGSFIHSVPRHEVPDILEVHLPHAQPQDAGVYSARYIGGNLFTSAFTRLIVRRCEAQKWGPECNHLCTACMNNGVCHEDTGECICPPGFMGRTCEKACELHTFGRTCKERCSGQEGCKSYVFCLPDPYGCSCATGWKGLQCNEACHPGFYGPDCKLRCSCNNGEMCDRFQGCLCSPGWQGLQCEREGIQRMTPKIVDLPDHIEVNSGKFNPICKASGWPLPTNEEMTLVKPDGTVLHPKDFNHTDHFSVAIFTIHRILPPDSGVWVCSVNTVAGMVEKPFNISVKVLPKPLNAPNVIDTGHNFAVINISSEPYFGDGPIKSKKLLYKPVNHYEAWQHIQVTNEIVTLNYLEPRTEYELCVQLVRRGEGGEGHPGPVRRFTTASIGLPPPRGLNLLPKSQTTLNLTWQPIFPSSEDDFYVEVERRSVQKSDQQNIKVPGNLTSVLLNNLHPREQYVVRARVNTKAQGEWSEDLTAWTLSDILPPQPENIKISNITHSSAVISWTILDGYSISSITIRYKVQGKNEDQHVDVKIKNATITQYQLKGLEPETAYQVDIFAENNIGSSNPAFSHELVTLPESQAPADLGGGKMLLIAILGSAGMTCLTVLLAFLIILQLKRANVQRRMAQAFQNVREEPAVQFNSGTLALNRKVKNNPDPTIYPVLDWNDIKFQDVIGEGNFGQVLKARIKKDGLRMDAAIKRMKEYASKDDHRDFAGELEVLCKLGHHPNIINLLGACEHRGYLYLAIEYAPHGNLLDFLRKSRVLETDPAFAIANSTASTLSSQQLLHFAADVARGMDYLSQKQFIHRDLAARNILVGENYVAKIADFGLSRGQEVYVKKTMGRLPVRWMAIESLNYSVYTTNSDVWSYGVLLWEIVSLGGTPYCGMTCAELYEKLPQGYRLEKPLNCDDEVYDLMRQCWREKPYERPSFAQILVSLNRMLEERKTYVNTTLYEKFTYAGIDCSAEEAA
human Neonicotinoid receptor (NNR), CHRNA2 (gene 1135), sequence (Q15822 whole entry, looked up): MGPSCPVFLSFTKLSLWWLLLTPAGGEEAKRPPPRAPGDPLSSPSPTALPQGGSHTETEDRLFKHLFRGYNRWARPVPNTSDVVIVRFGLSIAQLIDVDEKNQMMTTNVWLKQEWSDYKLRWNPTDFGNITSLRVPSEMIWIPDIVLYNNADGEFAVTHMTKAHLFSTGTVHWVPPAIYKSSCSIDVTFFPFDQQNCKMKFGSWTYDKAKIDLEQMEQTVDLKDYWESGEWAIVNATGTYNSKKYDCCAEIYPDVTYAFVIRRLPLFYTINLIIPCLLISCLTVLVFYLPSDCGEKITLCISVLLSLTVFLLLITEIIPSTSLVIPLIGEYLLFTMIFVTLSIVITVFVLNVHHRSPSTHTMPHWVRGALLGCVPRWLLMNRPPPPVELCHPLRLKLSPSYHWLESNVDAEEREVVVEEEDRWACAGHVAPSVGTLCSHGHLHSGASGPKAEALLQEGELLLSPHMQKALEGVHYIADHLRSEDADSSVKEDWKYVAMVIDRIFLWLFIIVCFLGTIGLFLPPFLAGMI
rat Monoamine Oxidase, MAO-B, Peripheral (MAOBP), Maob (gene 25750), sequence (P19643 whole entry, looked up): as the sequence (P19643 whole entry, looked up) above

On to `COC(=O)c1ccc(CNS(C)(=O)=O)cc1S(=O)(=O)NC(=O)Nc1nc(OC)cc(OC)n1`, for which, in assay [1], the AC50 was 35.5 µM (active).
As to `Nc1ccc(N)c([N+](=O)[O-])c1`, the call in [2] was inactive.
For `O=C(O)c1ccccc1C(c1ccc(O)cc1)c1ccc(O)cc1`, in assay [3], the molecule was classed as inactive.
With `CCCCCCCCCCCCCCOS(=O)(=O)O`, in [4], the AC50 was 24.2 µM (active).
On to `CC(O)CC(C)(C)O` (stereo not given), for which the outcome in assay [5] was inactive.
As for `CCCCCCCCCCCC[N+](C)(C)C`, the molecule was classed as inactive in [2]. Further, the AC50 in [6] was 25 µM (active); in assay [7], 13.3 µM (active).
As for `C=CN1CCCC1=O`, in [5], the call was inactive.
`c1ccc(Oc2ccccc2)cc1`: the result in assay [2] was inactive.
For `CCn1nc(C)c2c1C(=O)NCC(c1ccc(O)cc1)=N2`, the outcome in [2], in assay [8] and in [9] was inactive.
As to `CCCCCCCCCCCCCC[N+](C)(C)C`, in [2], the AC50 is 21.3 µM (active).
With `CCCCCC(C)OC(=O)COc1ccc(Cl)c2cccnc12` (stereo not given), the molecule was classed as inactive in assay [5].
As to `ClC1=C(Cl)C(Cl)(Cl)C(Cl)=C1Cl`, the AC50 in [4] is 10.9 µM (active).
On to `CCCCOC(=O)CCCCC(=O)OCCCC`, for which the outcome in assay [10] was inactive.
Take `CCCCc1oc2ccccc2c1C(=O)c1cc(I)c(OCCN(CC)CC)c(I)c1`: in assay [2], the call was inactive. Besides, the AC50 in [6] is 18.9 µM (active).
For the molecule `COC(=O)c1c(Cl)nn(C)c1S(=O)(=O)NC(=O)Nc1nc(OC)cc(OC)n1`, in assay [3], the result was inactive.
Consider `CC1(C)CC(N=C=O)CC(C)(CN=C=O)C1` (stereo not given), for which, in assay [5], the molecule was classed as inactive.
As to `CC(C)c1cccc(C(C)C)c1`, the result in [4] and in assay [11] was inactive.
On to `CCCCc1nc2cccnc2n1Cc1ccc(-c2ccccc2-c2nnn[nH]2)cc1`, for which the molecule was classed as inactive in [4].
For `C[C@]12C=CC(=O)C=C1CC[C@H]1[C@@H]3C[C@@H](O)[C@](O)(C(=O)CO)[C@@]3(C)C[C@H](O)[C@@]12F`, the result in [10] was inactive.

Values taken from PubChem BioAssay (EPA / NIEHS).
